Results reported in PubChem BioAssay.

assay: FRG1 promoter luciferase signal modulators, primary screen, FRG1 inhibition for FSHD, cell-based, C2C12 myotubes, firefly/Renilla luciferase, luminescence (AID 1084); details: higher = more signal, called active from +8 up or from −8 down

z-score, inactive:
CCOC(=O)NN=C1C[C@@H](O)[C@@H](O)[C@@H]2[C@@H]3C(=O)N([C@@H](C)c4ccccc4)C(=O)[C@@H]3CC[C@@H]12 0.696
COC(=O)[C@@H]1CC[C@H](C)[C@@H](c2ccc(C)cc2)N1C(=O)c1ccc(C=NO[C@@H](C)c2cn([C@H](CO)Cc3ccccc3)nn2)cc1 -3.25
O=C1CCCC=C1C(O)CCOC(c1ccccc1)(c1ccccc1)c1ccccc1 (stereo not drawn) -0.0611
COC(=O)CC=C[C@@H](C)[C@@H]1C=C[C@H](O)[C@@H](CO)O1 -0.163
C[C@@H](ON=C1[C@H]2CCn3c(=O)n(-c4ccccc4)c(=O)n3[C@H]2[C@H](O)[C@@H]2O[C@H]12)c1cn([C@@H]2COC[C@H]2O)nn1 1.15
CO[C@@H]1COC(=O)[C@H](CCSC)NC(=O)CC=C[C@@H](C)COC(=O)CCC[C@H]1C 0.0651
COc1cccc([C@@H]2Oc3ccc(OC)cc3C(=O)[C@H]2O)c1 7.25
C=CC1=C[C@H](O)[C@@H]2O[C@@H]2C12OCCCO2 0.293
CCOC(=O)NN=C1C[C@@H](O)[C@@H](O)[C@@H]2[C@@H]3C(=O)N(Cc4ccccc4)C(=O)[C@@H]3CC[C@H]12 1.08
COC(=O)[C@@H]1CC[C@H](C)[C@@H](c2ccc(C)cc2)N1C(=O)c1ccc(C=NO[C@H](C)c2cn([C@H](CO)Cc3ccccc3)nn2)cc1 0.0599
COc1cc(O)c(C(=O)C=Cc2ccc3c(c2)OCO3)c(OC)c1 -0.984
CCOC(=O)[C@H](CC(C)C)NC(=O)CCC1CC(OC(=O)NCc2cccc3ccccc23)CC2(CCCC(COC(=O)NCC3CCCCC3)O2)O1 (stereo partly drawn) 0.791
Cc1cc2c(c(=O)o1)[C@@H](O)[C@H]1O[C@H]1C2=O 0.446
Cc1ccc(S(=O)(=O)NC(CCc2ccccc2)CC(=O)C(C)(C)C)cc1 (stereo not drawn) -3.04
C[C@@H](c1ccccc1)N1C(=O)[C@H]2[C@H]3[C@H](O)[C@H](O)CC(=NO[C@@H]4O[C@H](CO)[C@@H](O)[C@H](O)[C@H]4O)[C@@H]3CC[C@H]2C1=O 0.19
CCN1C(=O)[C@@H]2[C@H]3C(=CC[C@@H]2C1=O)C1(OCCCO1)[C@H]1O[C@H]1[C@H]3O 7.42
CCOC(=O)[C@H](CC(C)C)NC(=O)CCC1CC(OC(=O)NCc2cccc3ccccc23)CC2(CCCC(COC(=O)NCCCN3CCCC3=O)O2)O1 (stereo partly drawn) 1.74
CC(=O)OC[C@H]1OC(ON=CC[C@@H]2C=C[C@H](OC(C)=O)[C@@H](COC(C)=O)O2)[C@H](OC(C)=O)[C@@H](OC(C)=O)[C@@H]1OC(C)=O (stereo partly drawn) -0.0946
COc1ccc(O[C@@H]2[C@H](O)CO[C@@H]2C=Cc2ccccc2)cc1 -0.136
O=C1[C@H]2[C@H]3[C@H](O)[C@H](O)CC(=NOC[C@@H](O)COCc4ccco4)[C@H]3CC[C@H]2C(=O)N1C[C@@H]1CCCO1 0.839
CC(C)=CCCC(C)=CCON=C1C[C@@H](O)[C@@H](O)[C@@H]2[C@@H]3C(=O)N(C(C)(C)C)C(=O)[C@@H]3CC[C@@H]12 -0.519
C#CCCCON=C1C[C@@H](O)[C@@H](O)[C@@H]2[C@@H]3C(=O)N(CCC(=O)OCC)C(=O)[C@@H]3CC[C@H]12 -1.41
C[C@H]1CC[C@H]2C(=O)O[C@H](COc3ccc(C(C)(C)C)cc3)CN2[C@@H]1c1ccc(Br)cc1 -0.0935
CC(C)=CCCC(C)=CCON=C1C[C@@H](O)[C@@H](O)[C@@H]2[C@@H]3C(=O)N(c4cccc(Oc5ccccc5)c4)C(=O)[C@@H]3CC[C@@H]12 0.508
COc1ccc(O[C@H]2C=C[C@@H](c3ccccc3)O[C@@H]2COC(=O)CCC(C)=NOC(C)CN2CCCc3nc(C)c(C)cc32)cc1 (stereo partly drawn) -0.863
COC(=O)[C@H](C)NC(=O)CCC1CC(OC(=O)NCc2cccc3ccccc23)CC2(CCCC(COC(=O)NCC(c3ccccc3)c3ccccc3)O2)O1 (stereo partly drawn) 2.44
C=COC[C@@H]1CN2[C@@H](CC[C@@H](C)[C@@H]2c2ccc(Br)cc2)C(=O)O1 0.151
CCOC(=O)[C@H](CC(C)C)NC(=O)CCC1CC(OC(=O)NCc2cccc3ccccc23)CC2(CCCC(COC(=O)NCCC(C)C)O2)O1 (stereo partly drawn) 0.164
